{"source": "ChEMBL document CHEMBL3433997", "about": "“St. Jude Leishmania screening dataset” (2016)"}
{"biological_target": "Glucose transporter (Leishmania mexicana) (UniProt O61059)", "assay": "ST_JUDE_LEISH: Cytotoxicity at 2uM final concentration against transgenic Leishmania Mexicana promastigotes LmGT2 that are glucose transport deficient and complemented with the L. Mexicana glucose transporter 2. Activity is measured by DNA content using SYBR green in vitro", "type": "functional", "units": {"inhibition": "%"}}
{"smiles": "Cc1c(C)c2c(c(C)c1O)CC[C@@](C)(C(=O)N1CCC(CCN3CCC(c4c[nH]c5ccccc45)CC3)CC1)O2", "inhibition": 4.66}
{"smiles": "COc1ccc2nccc([C@@H](O)CN3CCC(NCc4ccc5nnsc5c4)CC3)c2c1", "inhibition": -0.67}
{"smiles": "CN(CC(=O)Nc1ccc(F)c(F)c1F)c1ncnc2sc(-c3ccccc3)cc12", "inhibition": 2.74}
{"smiles": "N#Cc1ccc(-c2ccc(C(=O)NC3CCN(CCN4CCC(c5cn(CCO)c6ccccc56)CC4)CC3)cc2)cc1", "inhibition": 1.44}
{"smiles": "CCOC(=O)[C@H](Cc1cc([N+](=O)[O-])c(Oc2ccc(OC)c(Cc3ccc(OC)c(C(C)C)c3)c2)c([N+](=O)[O-])c1)NC(=O)C(F)(F)F", "inhibition": 12.6}
{"smiles": "CCCC(C)NC(=O)[C@H](CC1CCCCC1)NC(=O)c1ccc(O)c(-c2cccc(C(F)(F)F)c2)c1", "note": "(stereo not given in full)", "inhibition": 0.42}
{"smiles": "CC(C)NC(=O)c1cccc(-c2cccc(OCCN3CCSCC3c3ccccc3)c2)c1", "note": "(stereo not given)", "inhibition": 8.53}
{"smiles": "CCN(CC)CCOc1ccc(C(O)(C#CC(O)(c2ccc(Br)cc2)c2ccc(OCCN(CC)CC)cc2)c2ccc(Br)cc2)cc1", "note": "(stereo not given)", "inhibition": 3.37}
{"smiles": "CC(C)N1CCC(N(Cc2ccc(-c3ccc(Cl)cc3)cc2)C(=O)Cn2c(CCc3cccc(F)c3F)cc(=O)c3ccccc32)CC1", "inhibition": 1.92}
{"smiles": "COc1ccc(CN(C)CCCOc2ccc(NC(=O)c3cccc4c(=O)c5cccc(C)c5[nH]c34)cc2)cc1OC", "inhibition": 3.39}
{"smiles": "N=C(/N=C(/NCCCCCCN/C(=N\\C(=N)Nc1ccc(Cl)cc1)N1CCOCC1)N1CCOCC1)Nc1ccc(Cl)cc1", "inhibition": 9.37}
{"smiles": "Cc1sc(NC(=O)Cc2cccc(C(F)(F)F)c2)nc1-c1cccc(Cl)c1", "inhibition": 8.34}
{"smiles": "CC1CCN(CC[C@H]2CCCN2S(=O)(=O)c2cccc(NC(=O)c3cc4ccccc4s3)c2)CC1", "inhibition": 3.15}
{"smiles": "CC(C)NCc1cc(Nc2ccnc3cc(Cl)ccc23)ccc1O", "inhibition": 1.69}
{"smiles": "CCOC(=O)[C@H](Cc1cccc2ccccc12)NC(=O)[C@H](CCC(=O)OC(C)(C)C)NC(=O)c1ccc(N(C)Cc2cnc3nc(N)nc(N)c3n2)cc1", "inhibition": 3.56}
{"smiles": "CN(C)c1ccc(-c2nc3cc(N)ccc3[nH]2)cc1", "inhibition": 0.22}
{"smiles": "COc1ccc2cc(-c3nc(-c4c(Cl)cccc4Cl)[nH]c3-c3ccnc(NCCCN4CCCCC4C)c3)ccc2c1", "note": "(stereo not given)", "inhibition": 0.19}
{"smiles": "CC(C)CC(C)NC(=O)C1Cc2c([nH]c3ccc(F)cc23)C2(CCN(Cc3ccccc3)CC2)N1", "note": "(stereo not given)", "inhibition": 7.75}
{"smiles": "COc1cc(-c2nc3ccc(N4CCN(C)CC4)cc3[nH]2)cc(OC)c1OC", "inhibition": 4.21}
{"smiles": "CC1CCCN1Cc1ccc(-c2ccc3c(=O)cc(CCc4cccc(F)c4F)n(CC(=O)N(C)Cc4ccc(-c5ccc(C(F)(F)F)cc5)cc4)c3n2)cc1", "note": "(stereo not given)", "inhibition": 10.4}
{"smiles": "Cc1ccc2c(Cc3cnc(N)nc3N)cc(C)c(N)c2n1", "inhibition": -0.09}
{"smiles": "COc1ccccc1C1CCN(C2CCC(NC(=O)/C=C/c3ccc(F)c(F)c3)CC2)CC1", "note": "(stereo not given)", "inhibition": -2.36}
{"smiles": "O=C(C=Cc1ccc(Cl)c(Cl)c1)NCCCCCN1CCC(CCNC(=O)c2cccc3ccccc23)CC1", "inhibition": 2.03}
{"smiles": "O=C(Nc1ccc(OC2CCN(Cc3ccccc3)CC2)c(Cl)c1)c1ccc(F)cc1", "inhibition": 1.68}
{"smiles": "O=C(Nc1cccc(-c2ccc(-c3nc4cc(F)ccc4[nH]3)s2)c1)c1ccncc1", "inhibition": 3.32}
{"smiles": "O=C(NCCCCN1CCN(c2cccc3c2CCCC3)CC1)c1ccc(NC(=O)c2ccc(Cl)cc2)cc1", "inhibition": 1.92}
{"smiles": "CC(=O)c1sc(Cc2nc3ccccc3s2)nc1C", "inhibition": -1.55}
{"smiles": "CN(C)CCOc1cc(NC(=O)Nc2ccc(-c3ccccc3)cc2)ccc1I", "inhibition": 12.6}
{"smiles": "Cc1c(Cl)cccc1S(=O)(=O)Nc1ccc(CCN2CCC(N)CC2)cc1", "inhibition": -2.13}
{"smiles": "COc1ccc(C2CCN(C#N)C2)cc1OC1CCCC1", "note": "(stereo not given)", "inhibition": 11.1}
{"smiles": "O=C(Nc1cccc(-c2cccc(-c3nc4cc(C(F)(F)F)ccc4[nH]3)c2)c1)c1cccnc1Cl", "inhibition": -2.92}
{"smiles": "Cn1ncc2ccc(Nc3nccc(-c4ccc5c(c4)c(N)nn5C)n3)cc21", "inhibition": 93.8}
{"smiles": "Cc1cc(C=C(P(=O)(OC(C)C)OC(C)C)P(=O)(OC(C)C)OC(C)C)c2ccccc2c1O", "inhibition": 1.63}
{"smiles": "Cc1cccc(CC(=N)NCCCCCCNC(=N)Cc2cccc(C)c2)c1", "inhibition": -2.06}
{"smiles": "O=C(NCCN1CCCCC1)c1ccc(CNC(=O)c2ccc(O)c(-c3ccc(Cl)c(Cl)c3)c2)cc1", "inhibition": -0.59}
{"smiles": "Fc1cccc(COc2ccc(Nc3ncnc4ccc(C#C[C@H]5CCCN5)cc34)cc2Cl)c1", "inhibition": 2.2}
{"smiles": "Fc1ccc2[nH]c(-c3cccc(-c4cccc(CN5CCN(c6ccncc6)CC5)c4)c3)nc2c1", "inhibition": 0.3}
{"smiles": "CC(C)NCc1cccc(-c2ccc(-c3nc4cc(C(F)(F)F)ccc4[nH]3)cc2)c1", "inhibition": 6.87}
{"smiles": "COc1ccc2nccc(CCN3CC(O)C(CNCc4ccc5c(n4)NC(=O)CS5)C3)c2n1", "note": "(stereo not given)", "inhibition": 4.07}
{"smiles": "Cc1cc(C2NC(=O)c3ccccc3N2)c(C)n1-c1ccc2c(c1)OCO2", "note": "(stereo not given)", "inhibition": 4.51}
